The results in this text go back to PubChem BioAssay.

In the assay the test system is Sonic hedgehog protein (Shh). The assay is described as follows: small-molecule binders of Shh protein, primary screen, biochemical, small-molecule microarray, 635/667 nm fluorescence (AID 1151).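 Further: Shh protein binding to compounds spotted on small-molecule microarray slides; score combines spot fluorescence intensity with signal-to-noise across triplicate slides.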 The note with it: small-molecule microarray binding, 635 nm fluorescence; higher = more signal.
Consider `COCCOC(=O)N1C(=O)[C@@]2(c3cc(C#CC4(O)CCCCCC4)ccc31)[C@H](C(N)=O)[C@H]1C(=O)O[C@H](c3ccccc3)[C@H](c3ccccc3)N1[C@@H]2c1ccccc1OCCO`, for which the composite z-score was 1.34.
The figure for `C=CCN1C(=O)[C@@]2(O[C@@H](CCO)[C@H]([Si](C)(C)c3ccc(OC)cc3)[C@H]2C)c2cc(N3C(=O)c4ccccc4Oc4ccccc43)ccc21` is 0.23; for `C[C@]1(C(=O)NC2CC2)c2ccccc2C(=O)N(Cc2ccc(OC(F)(F)F)cc2)[C@H]1c1ccc(CO)cc1` it is -0.379.
In the case of `CC(C)(C)OC(=O)CC[C@]1(C(=O)N2CCOCC2)N=C(c2ccc(OCCCO)cc2)O[C@H]1c1ccccc1` it was -0.733; in that of `C=C[C@@H](C)[C@H](OC(=O)Nc1ccc(SC)cc1)c1ccc(OCCO)cc1`, 0.182; in that of `COC(=O)[C@@]1(Cc2ccc(OC)cc2)[C@H]2c3cc(C(=O)N4CCCC4)n(CCc4cc5ccccc5[nH]4)c3C[C@H]2CN1C(=O)c1ccccc1`, -0.309.
The figure for `C=CCNC(=O)[C@@H]1[C@H]2C(=O)O[C@H](c3ccccc3)[C@H](c3ccccc3)N2[C@H](c2ccc(OCCO)cc2)[C@@]12C(=O)N(C(=O)OCCOC)c1ccc(C#CC3=CCCCC3)cc12` is 1.46; for `CC(C)C(CO)N1C(=O)[C@]2(C)C3C(=O)OCCC/C=C\[C@H]3OC23C=CCN(c2ccc(Cl)cc2)C(=O)[C@@H]13` (stereo not given in full) it is 0.279; for `C=CC[C@H](OC(=O)Nc1ccc(OC)cc1)c1ccc(O)c2ccccc12` it is 1.66.
As for `COc1cc(CO)cc(I)c1O[C@H]1C=C(C(=O)NCCO)C[C@@H](N(Cc2ccc(F)cc2)C(=O)C2CCCO2)[C@@H]1O` (stereo not given in full), the composite z-score was 0.399.
In the case of `CCCC[C@@H]1C[C@H]1[C@@H](NC(=O)c1ccccc1)c1ccc(Cl)cc1` it was -1.34.
The figure for `CN(C)CCCNC(=O)[C@@H]1c2ccccc2C(=O)N(CC23CC4CC(CC(C4)C2)C3)[C@H]1c1ccc(CO)cc1` is 1.5.
In the case of `CC(=O)N1Cc2ccccc2C[C@]2(N=C(c3ccc(OCCCO)cc3)O[C@@H]2c2ccccc2)C1=O` it was 1.18; in that of `C=CCOC(=O)[C@H]1[C@@H]2C(=O)O[C@@H](c3ccccc3)[C@@H](c3ccccc3)N2[C@@H](c2ccc(OCCOC(=O)[C@H]3C[C@H]4C(=O)N[C@@H](Cc5ccccc5)C(=O)N4[C@H]3c3ccc(O)cc3)cc2)[C@]12C(=O)Nc1ccc(I)cc12`, 2.32.
For the molecule `COC(=O)C1(Cc2ccccc2)C=C2C(=C(C(C)C)C(=O)C2C)CN1` (stereo not given), the composite z-score is -0.45.
In the case of `C=CC[C@]12N=C(c3ccc(OCCCO)cc3)O[C@H]1c1ccccc1N(C)C2=O` it was 1.28; in that of `CC=CC(O)C1C=CC2C(=O)N(C)C(=O)C2N1N1CCCCC1` (stereo not given), 0.441.
In the case of `CCCNC(=O)[C@@]1(c2ccc([N+](=O)[O-])cc2)CC(=O)N(C2CCCCC2)[C@@H]1c1ccc(CO)cc1I` it was 1.85; in that of `O=C1C[C@@](C(=O)NCC(F)(F)F)(c2ccc([N+](=O)[O-])cc2)[C@@H](c2ccc(CO)cc2)N1C1CCCCC1`, 1.22; in that of `CCOC(=O)C[C@H]1[C@H](OC(=O)c2ccccc2-c2ccccc2)[C@@H](NC(=O)CC(C)C)c2cc(OCCCO)ccc2N1C(=O)c1ccc2ccccc2n1`, 0.196.
The figure for `COc1ccc(C(O)C2C=CC3C(=O)N(C)C(=O)C3N2N2CCCCC2)cc1` (stereo not given) is -0.381; for `CCCCC(CC)C(O)C1C=CC2C(=O)N(c3ccccc3)C(=O)C2N1Nc1ccc([N+](=O)[O-])cc1` (stereo not given) it is -0.277; for `C=C(C(=O)CC[C@H](OC(C)=O)c1cccc(OCCO)c1)C(C)C` it is 0.144.
For `C=C(/C(=C/C[C@@H](OC(=O)c1ccncc1)c1ccccc1OCCO)c1cc(C(=O)OC)ccc1OC)C(C)C`, the composite z-score was determined as 0.698.
For `COc1ccc([Si](C)(C)[C@H]2[C@H](CCn3cc([C@H](O)c4ccccc4)nn3)O[C@@]3(C(=O)N(Cc4ccc(N5CCOC5=O)cc4)c4ccccc43)[C@@H]2C)cc1`, the composite z-score is -0.25.
The molecule `CC(C)OC(=O)CC(=O)CC(O)c1cccc(C#N)c1` (stereo not given) came in with a composite z-score of -0.206.
In the case of `COc1cc(CO)cc(I)c1O[C@H]1C=C(C(=O)NCCO)C[C@@H](NCc2ccccc2F)[C@@H]1O` it was 0.485.
The figure for `CC(C)CN1C(=O)[C@@]2(Cc3ccccc31)c1ccccc1C(=O)N(Cc1ccccc1C(F)(F)F)[C@H]2c1ccc(CO)cc1` is -0.875; for `CCOC(=O)[C@@H]1[C@@H]2C(=O)N(CC)C(=O)[C@@H]2C[C@@H]1Sc1ccccc1` it is 0.209; for `C=CC[C@@H](OC(=O)Nc1ccc(OC)cc1)c1ccc(OCCO)cc1` it is -0.49.
